{"source": "PubChem BioAssay (NCI)", "note": "About 83,000 compounds went through this panel and 20% of them were active in at least one assay; those are over-represented in the sample as a whole.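 Note: values are percent growth. 100 is the growth of untreated cells, values between 100 and 0 indicate rising inhibition; between -100 and 0 indicates cell death.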 Active and inactive are the calls of the source."}
{"tested_on": "NCI-H322M lung", "experiment": "NCI-60 one-dose screen, 48 h (100 = growth as untreated, 0 = no growth, -100 = all killed)", "conditions": "10 µM unless noted", "description": "Growth inhibition of the NCI-H322M human Non-Small Cell Lung tumor cell line is measured as a screen for anti-cancer activity. Cells are grown in 96 well plates and exposed to the test compound for 48 hours. Compounds are tested at a single concentration, which is 10^-5 M for most compounds. The reported endpoint is percent growth (GI% or GIPRCNT), where numbers from 0 - 100% represent growth inhibition, and numbers from -100% - 0 represent cell death. For example, a value of 40 represents 60% growth inhibition. A value of 0 means no net growth occurred over the course of the experiment. A value of -40 indicates 40% of cells at the beginning of the experiment died by the end of the experiment. A value of -100 means all cells are dead at the end of the experiment.\nNCI-60 Human Tumor Cell Lines Screen was performed using the standard one-dose NCI protocol, which is described in more detail at https://dtp.cancer.gov/discovery_development/nci-60/default.htm.\nCompounds with GIPRCNT values below 10 were considered active. Activity score was based on GIPRCNT using the following formula: […]\nScore is 0 for GIPRCNT values of 100 or above, 50 for GIPRCNT values of 0, and 100 for GIPRCNT values of -100."}
{"smiles": "CC(=O)OC[C@@]1(C)C2CC[C@]3(C)C(CC=C4C5CC(C)(C)CC[C@]5(C(=O)Nc5ccc(C)cc5)CC[C@]43C)[C@@]2(C)C[C@@H](OC(C)=O)[C@@H]1OC(C)=O", "note": "(stereo not given in full)", "growth": "72.8% (inactive)"}
{"smiles": "COc1cc(C2CC(c3cc(OC)c(OC)c(OC)c3)=NN2c2ccccc2)ccc1OCc1ccc(C)cc1", "note": "(stereo not given)", "growth": "102% (inactive)"}
{"smiles": "C=C1CC[C@@H]2[C@]3(C)COC(c4cn[nH]c4-c4ccccc4)O[C@@H]3CC[C@@]2(C)[C@@H]1C/C=C1/C(=O)OCC1O", "note": "(stereo not given in full)", "growth": "83.7% (inactive)"}
{"smiles": "CC(C)c1ccc2c(N)c(C(=O)Nc3cccc(C(F)(F)F)c3)sc2n1", "growth": "81.2% (inactive)"}
{"smiles": "CC(/C=C1\\SC(=S)N(CCCC(=O)NC(CC(C)C)C(=O)O)C1=O)=C\\c1ccccc1", "note": "(stereo not given)", "growth": "92.8% (inactive)"}
{"smiles": "CN(C)c1ccnc(NCCCSC(c2ccccc2)(c2ccccc2)c2ccccc2)c1", "growth": "61.5% (inactive)"}
{"smiles": "C=C1CC[C@@H]2[C@]3(C)COC(c4ccco4)O[C@@H]3CC[C@@]2(C)[C@@H]1C/C=C1/C(=O)OCC1OC(C)=O", "note": "(stereo not given in full)", "growth": "79.5% (inactive)"}
{"smiles": "COc1ccc(NC(=O)Nc2ccc(OCc3ccc(F)cc3)cc2)cc1", "growth": "65.8% (inactive)"}
{"smiles": "COc1ccc(NC(=O)Cn2c(O)c(N=Nc3ccc(S(N)(=O)=O)cc3)c3ccccc32)cc1", "growth": "34.4% (inactive)"}
{"smiles": "NS(=O)(=O)c1ccc(-n2cc(-c3cccc(NC(=O)c4cc(C(F)(F)F)cc(C(F)(F)F)c4)c3)nn2)cc1", "growth": "65.8% (inactive)"}
{"smiles": "N#Cc1c(-c2ccc(Cl)cc2)nc2n[nH]c(-c3ccc(Cl)cc3)c2c1-c1ccc(C(F)(F)F)cc1", "growth": "10.2% (inactive)"}
{"smiles": "COc1ccc(Cc2nn(CC(=O)N/N=C/c3ccc(F)cc3)c(=O)c3c(C)noc23)cc1", "growth": "37.1% (inactive)"}
{"smiles": "COC(=O)/C=C/c1cccc2c1C(=O)NC(C)(c1cc3ccccc3oc1=O)N2", "note": "(stereo not given)", "growth": "93.7% (inactive)"}
{"smiles": "OCC1(CCCc2ccccc2)CCCN(c2nccc3ccccc23)C1", "note": "(stereo not given)", "growth": "82.5% (inactive)"}
{"smiles": "C=C1CCC2C3(C)COC(c4ccccc4F)OC3CCC2(C)C1CC(O)C1=CCOC1=O", "note": "(stereo not given)", "growth": "99.5% (inactive)"}
{"smiles": "C=C1CC[C@@H]2[C@]3(C)COC(c4cn[nH]c4-c4ccc(Br)cc4)O[C@@H]3CC[C@@]2(C)[C@@H]1C/C=C1/C(=O)OCC1O", "note": "(stereo not given in full)", "growth": "32% (inactive)"}
{"smiles": "COc1cc2c(c(OC)c1OC)C(=O)CC(c1cccc(NC(=O)c3cccc(NC(=O)[C@H](C)NC(=O)OC(C)(C)C)c3)c1)O2", "note": "(stereo not given in full)", "growth": "105% (inactive)"}
{"smiles": "O=c1c2ccccc2nc(-c2ccccc2)n1/N=C/c1ccc2ccccc2c1", "growth": "80.1% (inactive)"}
{"smiles": "COc1cc2c(c(OC)c1OC)C(=O)CC(c1cccc(NC(=O)c3cc(N)ccc3Cl)c1)O2", "note": "(stereo not given)", "growth": "89% (inactive)"}
{"smiles": "CN(C)CCCNC(=O)c1cc(NC(=O)c2cc(NC(=O)c3ccc(/C=C/c4ccccc4)cc3)cn2C)cn1C", "growth": "73.4% (inactive)"}
{"smiles": "O=C(COc1ccc2c(c1)CCCC(=O)N2)NCc1ccccc1", "growth": "112% (inactive)"}
{"smiles": "COc1cc2oc(-c3cccc(C(=O)Nc4cccc([N+](=O)[O-])c4)c3)cc(=O)c2c(OC)c1OC", "growth": "40.2% (inactive)"}
{"smiles": "Cc1ccc2c(N)c(C(=O)Nc3ccc(-c4ccccc4)cc3)sc2n1", "growth": "73.8% (inactive)"}
{"smiles": "C=C1CC[C@@H]2[C@]3(C)COC(c4cn[nH]c4-c4ccc(OC)cc4)O[C@@H]3CC[C@@]2(C)[C@@H]1C/C=C1/C(=O)OCC1O", "note": "(stereo not given in full)", "growth": "32.6% (inactive)"}
{"smiles": "COc1cc(-c2cc(-c3cccc(OCC(=O)O)c3)[nH]c(=O)c2C#N)cc(OC)c1OC", "growth": "91% (inactive)"}
{"smiles": "COc1cc2oc(-c3cccc(C(=O)Nc4ccc(Cl)cc4)c3)cc(=O)c2c(OCCNC(=O)[C@H](CO)NC(=O)OC(C)(C)C)c1OC", "growth": "35.4% (inactive)"}
{"smiles": "CCN1C(=O)/C(=N\\N=C(/C)c2ccc3c(c2)Nc2ccccc2S3)c2cc(Cl)ccc21", "growth": "91.3% (inactive)"}
{"smiles": "CC1=C(C(=O)OCc2ccccc2)C(c2c(O)cc(O)cc2O)n2c(nc3ccccc32)N1", "note": "(stereo not given)", "growth": "94.1% (inactive)"}
{"smiles": "Cc1cccc(NC(=O)CN2CCN(c3ncnc4c3cnn4-c3ccccc3)CC2)c1", "growth": "91.3% (inactive)"}
{"smiles": "CCCCc1c(Nn2cnnn2)no[n+]1[O-]", "growth": "66.7% (inactive)"}
{"smiles": "CC(=O)OC[C@@]1(C)C2CC[C@]3(C)C(CC=C4C5CC(C)(C)CC[C@]5(C(=O)Nc5ccc(F)cc5)CC[C@]43C)[C@@]2(C)C[C@@H](OC(C)=O)[C@@H]1OC(C)=O", "note": "(stereo not given in full)", "growth": "60.3% (inactive)"}
{"smiles": "O=c1cc(-c2ccccc2)oc2cc(OCCCC[P+](c3ccccc3)(c3ccccc3)c3ccccc3)cc(O)c12", "growth": "-100% (active)"}
{"smiles": "Cc1cc2nc3c4ccccc4n(CC4=NCCN4)c3nc2cc1C", "growth": "22.3% (inactive)"}
{"smiles": "C=C1CC[C@@H]2[C@]3(C)COC(c4cn(-c5ccccc5)nc4-c4ccccc4)O[C@@H]3CC[C@@]2(C)[C@@H]1C/C=C1/C(=O)OC[C@H]1O", "note": "(stereo not given in full)", "growth": "29.1% (inactive)"}
{"smiles": "C=CC[N+](C)(C)CCn1c2ccccc2c2nc3cc(C)c(C)cc3nc21", "growth": "102% (inactive)"}
{"smiles": "CCOc1ccc(C(=O)NC(=S)Nc2ccc(S(N)(=O)=O)cc2)cc1", "growth": "101% [100 µM] (inactive)"}
{"smiles": "COc1cc(-c2ccc(/C=N/NC(=O)c3[nH]c4ccc(Br)cc4c3-c3ccccc3)o2)cc(OC)c1OC", "growth": "81.2% (inactive)"}
{"smiles": "O=C(NNc1ccccc1)n1c(=O)c2ccccc2c(=O)n1-c1ccccc1", "growth": "98.8% (inactive)"}
{"smiles": "O=C(O)Cn1c(O)c(/C=C2/C=c3cc4c(cc3=NC2=O)OCCO4)sc1=S", "growth": "101% (inactive)"}
{"smiles": "COc1c(F)ccc(C(=O)Nc2ccc3nc(NC(=O)C4CCCN(S(=O)(=O)c5ccc(Br)s5)C4)sc3c2)c1F", "note": "(stereo not given)", "growth": "97.9% (inactive)"}
